Many of the other results were omitted from the sample, so hits are more common in it than they were.
NOMO-1 viab: STK33 inhibitor candidate reducing NOMO-1 cell viability | NOMO-1 AML viability, CellTiter-Glo luminescence, 72 h | inhibition, % (concentration not given with the values) | 37,000 tested, 7.5% active | AID 2330; in the data active = inhibition above about 80%; inconclusive = no clear call, values can overlap the other calls
STK33 kin inh: blocks human STK33 kinase activity | Q9BYT3 | ADP-Glo luminescence, MBP substrate | inhibition, % at 12.5 µM | 27,000 tested, 0.44% active; in the data active = inhibition above about 20%; inconclusive = no clear call, values can overlap the other calls
Target sequence (Q9BYT3 whole entry, looked up): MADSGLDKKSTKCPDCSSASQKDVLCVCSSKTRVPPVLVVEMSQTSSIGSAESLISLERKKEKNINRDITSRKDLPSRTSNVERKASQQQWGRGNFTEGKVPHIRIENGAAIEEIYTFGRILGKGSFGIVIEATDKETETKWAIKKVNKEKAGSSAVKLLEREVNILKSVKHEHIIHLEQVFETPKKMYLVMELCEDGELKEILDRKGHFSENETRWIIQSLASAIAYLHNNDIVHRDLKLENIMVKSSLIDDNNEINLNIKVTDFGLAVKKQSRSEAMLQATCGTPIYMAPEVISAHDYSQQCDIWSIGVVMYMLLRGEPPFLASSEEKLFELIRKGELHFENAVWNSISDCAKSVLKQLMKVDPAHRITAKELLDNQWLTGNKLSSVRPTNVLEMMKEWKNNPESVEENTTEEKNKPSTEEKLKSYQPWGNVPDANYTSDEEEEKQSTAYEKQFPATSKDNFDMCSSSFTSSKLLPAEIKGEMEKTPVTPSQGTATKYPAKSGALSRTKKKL
PD-1 reversal: reversal of PD-1 mediated T-cell inhibition | primary human CD4 T cells, PD-L1 beads, CellTiter-Glo 96 h | activation, % (concentration not given with the values) | 29,000 tested, under 10 active | AID 2316; call rule not given here;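 also: 0% = median vehicle wells and 100% = positive control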
Active calls of the source: *; ? = inconclusive; . = no result shown.

SMILES | NOMO-1 viab | STK33 kin inh | PD-1 reversal
N#Cc1sc2sc(C#N)c(-c3ccco3)c2c1N | 47 | . | -2
CSc1nc(O)cc(=O)[nH]1 | -8 | 1 | 2
C[C@@H]1CN([C@@H](C)CO)C(=O)Cc2cc(NC(=O)Nc3ccc(C(F)(F)F)cc3)ccc2O[C@@H]1CN(C)S(=O)(=O)c1ccccc1 | 112* | 4 | -5
COc1ccc(OC(C)c2nc(-c3cccnc3)no2)cc1 (stereo not given) | -10 | -2 | .
O=C(NCCO)c1ccc(N2C(=O)c3ccccc3C2=O)cc1 | -1 | . | 1
O=C(CSc1ncnc2sc3c(c12)CCC3)Nc1cccc(-c2nc3ccccc3s2)c1 | 23 | -1 | .
CC(C)(C)OC(=O)CC[C@@]12N=C(c3ccc(OCCCO)cc3)O[C@@H]1c1ccccc1CN(CCS(=O)(=O)c1ccccc1)C2=O | . | 15 | .
Cc1ccc(C)c(NC(=O)CC2C(=O)N(c3ccccc3)C(=S)N2Cc2ccco2)c1 (stereo not given) | 50 | 8 | -3
COc1ccccc1C(=O)N1CCN(c2ccc([N+](=O)[O-])c(NCc3cccnc3)c2)CC1 | 37 | -1 | .
Cc1ccc(C(=O)NC(=O)CSc2n[nH]c(N)n2)cc1 | -6 | -1 | 3
Cc1cc(OCC(=O)Nc2ccccc2C(=O)NC2CCCCC2)ccc1Br | 29 | 0 | .
CS(=O)(=O)N(CC(=O)Nc1cccc(C(F)(F)F)c1)c1ccc(Br)cc1 | 64 | 4 | -7
O=S(=O)(Nc1nc2ccccc2nc1NCCc1ccccc1)c1ccc(Cl)cc1 | 18 | . | 1
COC(=O)c1cccc(NC(=O)CSc2nc(-c3ccc(C)cc3)cc(C(F)(F)F)n2)c1 | 15 | 4 | 1
Cc1cccc(NC(=O)CN(C)S(=O)(=O)c2ccc3ccccc3c2)c1C | 11 | 1 | -1
C=C(CO)C(=O)O[C@H]1C[C@@]23O[C@@H]2CC/C(=C/[C@H]2OC(=O)C(=C)[C@H]12)CO[C@@H]3O | 103* | -1 | -1
Cc1ccc(S(=O)(=O)Nc2ccc3c(c2)CC(=O)N([C@H](C)CO)C[C@@H](C)[C@@H](CN(C)Cc2ccc(C(=O)O)cc2)O3)cc1 | -16 | 1 | 1
COc1ccc(NC(=O)Nc2cccc3c2O[C@H](CN(C)Cc2ccc(C(=O)Nc4ccccc4N)cc2)[C@H](C)CN([C@@H](C)CO)C3=O)cc1 | 127* | . | 0
COc1cc([C@@H]2c3cc4c(cc3[C@@H](OC3OC5COC(C)OC5C(O)C3O)[C@H]3COC(=O)[C@H]23)OCO4)cc(OC)c1O (stereo not given in full) | 141* | 1 | -9
C[C@@H]1CN([C@@H](C)CO)C(=O)c2cc(NC(=O)Nc3ccc(C(F)(F)F)cc3)ccc2O[C@H]1CN(C)Cc1ccc2c(c1)OCO2 | 59 | . | -3
COc1cc(C(=O)NC2(C(F)(F)F)C(=O)N(CC3CCCO3)C3=C2C(=O)CC(C)(C)C3)cc(OC)c1OC (stereo not given) | 4 | 4 | 1
CCOc1ccc(C)cc1S(=O)(=O)n1cnc2ccccc21 | 127* | 1 | -1
N#CC1=C(N)Nc2c(c(=O)oc3ccccc23)C1c1ccc(Br)cc1 (stereo not given) | 34 | . | -4
Cc1nc(SCC(=O)NCc2ccccc2)c2c(C)c(C)sc2n1 | 24 | 4 | 1
Cc1ccc(NC(=O)Cn2cnc3ccccc3c2=O)cc1C | 7 | 2 | .
SMILES | NOMO-1 viab | STK33 kin inh | PD-1 reversal
COc1ccc(CCNC(=O)C2CCCCC2)cc1OC | -16 | . | -1
C[C@@H]1CCCCO[C@@H](CN(C)Cc2ccc(C(=O)O)cc2)[C@@H](C)CN([C@H](C)CO)C(=O)c2cc(NC(=O)Nc3ccc(C(F)(F)F)cc3)ccc2O1 | 20 | 0 | 1
C[C@H](CO)N1C[C@H](C)[C@H](CN(C)S(=O)(=O)c2ccc(F)cc2)Oc2ccc(NC(=O)CCC(F)(F)F)cc2CC1=O | 126* | 0 | 0
Cc1ccc(S(=O)(=O)N(C)C[C@H]2Oc3ccc(NC(=O)Nc4ccc(F)cc4)cc3CC(=O)N([C@@H](C)CO)C[C@H]2C)cc1 | 44 | -3 | -2
C[C@H]1CN([C@@H](C)CO)C(=O)c2cccc(NC(=O)CCCCCC(=O)Nc3ccccc3N)c2O[C@@H]1CN(C)Cc1ccc(-c2ccccc2)cc1 | 134* | . | 0
O=C(O)c1ccccc1Nc1nc(N2CCOCC2)nc(N2CCOCC2)n1 | 11 | 1 | 0
Cc1ccc(S(=O)(=O)Nc2cccc3c2O[C@H](CN(C)Cc2ccc(Cl)c(Cl)c2)[C@@H](C)CN([C@@H](C)CO)C3=O)cc1 | 37 | . | .
O=C(CC1(O)C(=O)Nc2ccccc21)c1ccc(NC(=O)C2CC2)cc1 (stereo not given) | 20 | 3 | 2
C=CCn1c(C)c2cc(Cl)c(Cl)cc2[n+]1C | 0 | . | 1
C[C@H](CO)N1C[C@H](C)[C@H](CN(C)Cc2ccc(Cl)c(Cl)c2)Oc2ccc(NC(=O)Nc3cccc4ccccc34)cc2CC1=O | 40 | 1 | 0
CCN(CC)C(=S)CSc1nc(-c2ccccc2)cc(-c2ccco2)c1C#N | 88* | . | 0
COC(=O)C1=C(NC(=O)c2ccc(S(=O)(=O)N3CCOCC3)cc2)CCS1 | 31 | -2 | 3
C[C@H]1CN([C@@H](C)CO)C(=O)c2cccc(NC(=O)Nc3cccc4ccccc34)c2O[C@@H]1CN(C)C(=O)Nc1ccc(F)cc1 | 23 | . | -2
COc1ccc(CN(C)C[C@@H]2Oc3c(NC(=O)Nc4ccc(F)cc4)cccc3C(=O)N([C@@H](C)CO)C[C@@H]2C)cc1 | 31 | . | 0
CCOC(=O)c1c(NC(=S)NC(=O)c2ccc(OC)c([N+](=O)[O-])c2)sc2c1CCC2 | -6 | -2 | 0
Cc1ccc(CC(c2nc3ccccc3[nH]2)C(C)c2nc3ccccc3[nH]2)cc1 (stereo not given) | 91* | 3 | .
C[C@@H]1CN([C@H](C)CO)C(=O)c2cccc(NC(=O)c3cnccn3)c2O[C@H]1CN(C)Cc1ccc(Oc2ccccc2)cc1 | 26 | . | -2
COC(=O)C1c2c(oc3cc(CO)cc(O)c3c2=O)C=CC1O (stereo not given) | 107* | 3 | -13
C/C=C(/C)C(=O)OC1C(OC(C)=O)c2c(ccc3ccc(=O)oc23)OC1(C)C (stereo not given) | 18 | 0 | 1
Cc1cc(-c2ccccc2)nc2c1/C(=N\O)CC(C)(C)C2 | 101* | . | -3
C[C@H]1CN([C@@H](C)CO)C(=O)Cc2cc(NC(=O)CCC(F)(F)F)ccc2O[C@H]1CN(C)S(=O)(=O)c1ccc(F)cc1 | 126* | 0 | -1
C[C@H](CO)N1C[C@H](C)[C@H](CN(C)Cc2ccc(Oc3ccccc3)cc2)Oc2ccc(NS(=O)(=O)c3ccc(F)cc3)cc2CC1=O | 126* | 1 | 1
O=C(CSc1nc2ccccc2s1)Nc1ccc(F)c(Cl)c1 | . | 0 | .
Cc1nc(SC2CCCCN(C(=O)c3ccc(Cl)cc3)C2=O)c2c3c(sc2n1)CCCC3 (stereo not given) | 93* | . | 0
N#CC1=C(N)OC(C2CC2)=C(C#N)C1c1ccccc1Cl (stereo not given) | 57 | 1 | -6
SMILES | NOMO-1 viab | STK33 kin inh | PD-1 reversal
C[C@@H]1CN([C@@H](C)CO)C(=O)c2cccc(NC(=O)C3CCCCC3)c2O[C@H]1CN(C)Cc1ccccc1 | 96* | . | -4
C[C@@H]1CN([C@H](C)CO)C(=O)c2cc(NS(=O)(=O)c3ccc(F)cc3)ccc2O[C@@H]1CN(C)Cc1ccc(C(F)(F)F)cc1 | 112* | . | -1
C[C@@H]1CN([C@@H](C)CO)C(=O)c2cccc(NC(=O)Nc3ccc4c(c3)OCO4)c2O[C@H]1CN(C)Cc1ccc(C(=O)O)cc1 | 14 | . | 1
C[C@@H]1CN([C@H](C)CO)C(=O)Cc2cc(NS(=O)(=O)c3ccccc3)ccc2O[C@@H]1CN(C)CC1CCCCC1 | 45 | -1 | -2
Cc1ccccc1OCC(O)Cn1c2ccccc2c2ccccc21 (stereo not given) | -30 | -2 | -7
Cc1ccc(S(=O)(=O)N(C)C[C@@H]2Oc3c(NC(=O)Nc4ccc(F)cc4)cccc3C(=O)N([C@@H](C)CO)C[C@@H]2C)cc1 | 57 | . | -3

Assay outcomes as filed in PubChem BioAssay.
